Results on three compounds are retold here after PubChem BioAssay (EPA / NIEHS).

Molecules are shown by their SMILES. Active and inactive are the calls of the source. Rule for the calls: active = hit-call score of the fitted dose curve at least 0.9, where 1 is the maximum; inactive = score below 0.9.

Read-out in experiment [1]: C-C motif chemokine 2 (Homo sapiens) (UniProt P13500)
As to the kind of experiment: BSK_KF3CT_MCP1: BioMAP Diversity Plus: KF3CT Assay for Monocyte Chemoattractant Protein 1 (MCP1/CCL2) Biomarker Activity (AID 2283073). The following applies: primary human keratinocytes with fibroblasts; actives raise or lower the signal. Summed up: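 Human keratinocyte plus foreskin fibroblast primary co-culture exposed to chemical for 24 h. MCP-1 levels measured by ELISA. Bidirectional curve fitting relative to DMSO negative control as baseline.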

Read-out in experiment [2]: Matrix Metallopeptidase 9 (MMP9), MMP9 (gene 4318)
As to the kind of experiment: BSK_KF3CT_MMP9: BioMAP Diversity Plus: KF3CT Assay for Matrix Metallopeptidase 9 (MMP9) Biomarker Activity (AID 2283074).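 For AC50: MMP9 protein level quantified by ELISA in the co-culture.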 The following applies: primary human keratinocytes with fibroblasts; actives raise or lower the signal. Summed up:
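Keratinocyte plus foreskin fibroblast human primary skin co-culture was dosed with chemical and MMP-9 was quantified by ELISA 24 h later. Bidirectional curve fitting used DMSO as negative control and activity baseline.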

Read-out in experiment [3]: urokinase plasminogen activator (uPA), PLAU (gene 5328)
Briefly: BSK_KF3CT_uPA: BioMAP Diversity Plus: KF3CT Assay for urokinase plasminogen activator (uPA) Biomarker Activity (AID 2283075). Particulars: primary human keratinocytes with fibroblasts; actives raise or lower the signal. Summed up:
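Human keratinocyte plus foreskin fibroblast primary co-culture exposed to chemical for 24 h. uPA levels were quantified by ELISA, and activity was fitted bidirectionally against a DMSO negative-control baseline.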

Read-out in experiment [4]: E-selectin (Homo sapiens) (UniProt P16581)
As to the kind of experiment: BSK_LPS_Eselectin: BioMAP Diversity Plus: LPS Assay for Eselectin Biomarker Activity (AID 2283077). Particulars: primary human HUVEC with PBMC; actives raise or lower the signal. An outline of the steps:
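Human umbilical vein endothelial cells co-cultured with peripheral blood mononuclear cells under LPS stimulation; E-selectin measured by ELISA 24 h after chemical dosing. Activity fitted bidirectionally against DMSO as negative control and baseline.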

Read-out in experiment [5]: Interleukin-8 (IL8), CXCL8 (gene 3576)
Briefly: BSK_LPS_IL8: BioMAP Diversity Plus: LPS Assay for Interleukin-8 (IL8) Biomarker Activity (AID 2283078). Particulars: primary human HUVEC with PBMC; actives raise or lower the signal. Summed up:
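Human umbilical vein endothelial cells co-cultured with PBMC were stimulated with LPS; IL-8 levels were measured by ELISA 24 h after chemical dosing. Activity was fitted bidirectionally against DMSO as negative control and baseline.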

Experiment [6] can be described thus: BSK_LPS_SRB: Viability Assessment in the BioMAP Diversity Plus: LPS Assay (AID 2283079).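 Note: total protein by sulforhodamine B absorbance as a cytotoxicity measure; measured one day after compound addition; fitted in both directions against DMSO so loss or gain of signal counts.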 The following applies: primary human HUVEC with PBMC. Summed up:
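Human umbilical vein endothelial cells co-cultured with PBMC (LPS system) were dosed for 24 h. Total protein was stained with 0.1% sulforhodamine B after 10% TCA fixation, read at 560 nm, and fitted bidirectionally against DMSO baseline.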

Read-out in experiment [7]: Interleukin-1 alpha (IL1a), IL1A (gene 3552)
Briefly: BSK_LPS_IL1a: BioMAP Diversity Plus: LPS Assay for Interleukin-1 alpha (IL1a) Biomarker Activity (AID 2283080). Particulars: primary human HUVEC with PBMC; actives raise or lower the signal. An outline of the steps:
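Human umbilical vein endothelial cells co-cultured with peripheral blood mononuclear cells were LPS-stimulated and exposed to test chemicals for 24 h. IL-1 alpha was quantified by ELISA, with bidirectional curve fitting against DMSO as the negative control and baseline.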

Read-out in experiment [8]: Monocyte Chemoattractant Protein-1 (MCP1), CCL2 (gene 6347)
As to the kind of experiment: BSK_LPS_MCP1: BioMAP Diversity Plus: LPS Assay for Monocyte Chemoattractant Protein-1 (MCP1) Biomarker Activity (AID 2283081).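 For AC50: co-culture stimulated with LPS; secreted MCP-1 protein quantified by ELISA in culture supernatant.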 Particulars: primary human HUVEC with PBMC; actives raise or lower the signal. Summed up:
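HUVEC plus PBMC co-culture (human primary cells, LPS system) exposed to test chemical for 24 h; MCP-1 measured by ELISA. Bidirectional curve fitting against DMSO baseline; parallel SRB total-protein staining flags overt cytotoxicity.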

Experiment [9] is described as follows: BSK_LPS_PGE2: BioMAP Diversity Plus: LPS Assay for Prostaglandin E2 (PGE2) Biomarker Activity (AID 2283082). Particulars: primary human HUVEC with PBMC; actives raise or lower the signal. Summed up: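 LPS-activated HUVEC/PBMC co-culture; cmpd dosed, 24 h; PGE2 by ELISA; bidirectional fit vs DMSO; SRB (0.1%, TCA-fixed, 560 nm) in parallel plates for overt cytotox.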

Read-out in experiment [10]: Macrophage colony-stimulating factor (MCSF), CSF1 (gene 1435)
As to the kind of experiment: BSK_LPS_MCSF: BioMAP Diversity Plus: LPS Assay for Macrophage colony-stimulating factor (MCSF) Biomarker Activity (AID 2283083). The following applies: primary human HUVEC with PBMC; actives raise or lower the signal. An outline of the steps:
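Human umbilical vein endothelial cells co-cultured with peripheral blood mononuclear cells were exposed to compound for 24 h. M-CSF levels were measured by ELISA, and bidirectional curve fitting used DMSO as the negative control and baseline.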

Read-out in experiment [11]: Tissue Factor, F3 (gene 2152)
As to the kind of experiment: BSK_LPS_TissueFactor: BioMAP Diversity Plus: LPS Assay for Tissue Factor Biomarker Activity (AID 2283084). The following applies: primary human HUVEC with PBMC; actives raise or lower the signal. Summed up: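 Human umbilical vein endothelial cells co-cultured with peripheral blood mononuclear cells were dosed and stimulated with LPS. Cell-surface CD142 was quantified by ELISA at 24 h. Activity was fitted bidirectionally against DMSO baseline.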

Read-out in experiment [12]: Tumor necrosis factor (Homo sapiens) (UniProt P01375)
As to the kind of experiment: BSK_LPS_TNFa: BioMAP Diversity Plus: LPS Assay for Tumour Necrosis Factor alpha (TNFa) Biomarker Activity (AID 2283085). Particulars: primary human HUVEC with PBMC; actives raise or lower the signal. An outline of the steps:
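Read-out is ELISA of TNFa in primary human endothelial cell–PBMC co-cultures at 24 h after compound. Activity in either direction was fitted against DMSO.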

Read-out in experiment [13]: Vascular cell adhesion molecule 1 (VCAM1), VCAM1 (gene 7412)
As to the kind of experiment: BSK_LPS_VCAM1: BioMAP Diversity Plus: LPS Assay for Vascular cell adhesion molecule 1 (VCAM1) Biomarker Activity (AID 2283086). The following applies: primary human HUVEC with PBMC; actives raise or lower the signal. Summed up:
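HUVEC + PBMC co-culture, LPS system; compound 24 h; VCAM-1 by ELISA; bidirectional fit vs DMSO control; parallel SRB (0.1%, TCA-fixed, 560 nm) for cytotoxicity.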

Read-out in experiment [14]: CD40, CD40 (gene 958)
Briefly: BSK_SAg_CD40: BioMAP Diversity Plus: SAg Assay for CD40 Biomarker Activity (AID 2283088). The following applies: primary human HUVEC with PBMC; actives raise or lower the signal. An outline of the steps:
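Human umbilical vein endothelial cells co-cultured with PBMC; CD40 levels measured by ELISA with fluorescence read-out 24 h after chemical dosing. Gain or loss of signal fitted bidirectionally against DMSO baseline.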

Read-out in another experiment: CD69, CD69 (gene 969)
Briefly: BSK_SAg_CD69: BioMAP Diversity Plus: SAg Assay for CD69 Biomarker Activity (AID 2283089).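 For AC50: cell surface CD69 protein quantified by ELISA with fluorescence detection.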 The following applies: primary human HUVEC with PBMC; actives raise or lower the signal. An outline of the steps: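 Endothelial/PBMC co-culture; chemical added; 24 h incubation; CD69 ELISA with fluorescence detection; bidirectional fit vs DMSO.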

Read-out in experiment [15]: Monocyte Chemoattractant Protein-1 (MCP1), CCL2 (gene 6347)
Briefly: BSK_SAg_MCP1: BioMAP Diversity Plus: SAg Assay for Monocyte Chemoattractant Protein-1 (MCP1) Biomarker Activity (AID 2283090). Particulars: primary human HUVEC with PBMC; actives raise or lower the signal. An outline of the steps: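 MCP-1 levels in the endothelial–PBMC SAg co-culture were quantified by ELISA at 24 h post-dosing; both increases and decreases versus DMSO scored. Cytotoxicity monitored by SRB total protein in parallel cultures.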

Read-out in experiment [16]: E-selectin (Homo sapiens) (UniProt P16581)
As to the kind of experiment: BSK_SAg_Eselectin: BioMAP Diversity Plus: SAg Assay for Eselectin Biomarker Activity (AID 2283091). Particulars: primary human HUVEC with PBMC; actives raise or lower the signal. An outline of the steps:
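HUVEC co-cultured with PBMC, compound dosed then read at 24 h; E-selectin measured by ELISA. Activity fitted bidirectionally against DMSO as negative control and baseline.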

Read-out in experiment [17]: CD40, CD40 (gene 958)
As to the kind of experiment: BSK_LPS_CD40: BioMAP Diversity Plus: LPS Assay for CD40 Biomarker Activity (AID 2283076). Particulars: primary human HUVEC with PBMC; actives raise or lower the signal. Summed up: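 Primary human umbilical vein endothelial cells co-cultured with peripheral blood mononuclear cells, LPS-stimulated, were dosed with chemical and read 24 h later. CD40 levels were measured by ELISA and fitted bidirectionally against DMSO as negative control and baseline.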

Chain of Tumor necrosis factor (Homo sapiens) (P01375 whole entry, looked up): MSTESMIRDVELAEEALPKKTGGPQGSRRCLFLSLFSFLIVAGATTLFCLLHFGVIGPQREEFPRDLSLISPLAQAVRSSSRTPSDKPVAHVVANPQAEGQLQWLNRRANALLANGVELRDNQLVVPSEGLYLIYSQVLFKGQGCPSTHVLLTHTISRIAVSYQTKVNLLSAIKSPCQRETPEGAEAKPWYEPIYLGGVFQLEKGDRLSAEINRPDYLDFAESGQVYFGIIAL
Chain of E-selectin (Homo sapiens) (P16581 whole entry, looked up): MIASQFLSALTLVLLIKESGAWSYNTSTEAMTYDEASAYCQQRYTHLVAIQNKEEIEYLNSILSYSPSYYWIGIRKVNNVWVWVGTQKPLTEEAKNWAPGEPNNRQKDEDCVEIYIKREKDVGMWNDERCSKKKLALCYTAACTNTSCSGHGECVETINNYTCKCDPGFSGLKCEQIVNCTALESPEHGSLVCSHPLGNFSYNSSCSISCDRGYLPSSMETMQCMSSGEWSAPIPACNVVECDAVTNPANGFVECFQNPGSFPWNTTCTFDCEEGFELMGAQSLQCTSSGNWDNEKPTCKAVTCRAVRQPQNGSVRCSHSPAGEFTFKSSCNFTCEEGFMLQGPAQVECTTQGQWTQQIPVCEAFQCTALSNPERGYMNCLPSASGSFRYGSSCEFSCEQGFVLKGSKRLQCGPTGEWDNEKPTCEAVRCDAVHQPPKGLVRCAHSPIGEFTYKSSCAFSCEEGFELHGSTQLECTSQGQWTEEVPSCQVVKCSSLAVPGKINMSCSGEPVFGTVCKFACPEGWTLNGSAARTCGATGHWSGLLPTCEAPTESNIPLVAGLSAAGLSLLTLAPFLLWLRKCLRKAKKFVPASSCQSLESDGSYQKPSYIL

Regarding `O=C1c2ccccc2C(=O)N1CCc1noc(-c2ccc(CN3CCCCCC3)s2)n1`, the result in experiment [1], in experiment [2], in [3], in [4], in [5] and in experiment [6] was inactive. The result in experiment [7], in experiment [8], in experiment [9], in [10], in experiment [11] and in experiment [12] was inactive. The outcome in [13] was “inactive”; with CD40, CD40 (gene 958) [14] it was “inactive”; in the experiment with CD69, CD69 (gene 969), “inactive”; in experiment [15], “inactive”. Further, the AC50 (in general, the concentration at which the activity in the assay is half-maximal) in [16] is 16.9 µM (active).
Take `CCCC(=O)OCCC(C)C`: the outcome was “inactive” in experiment [1]; “inactive” in experiment [2]; “inactive” in [3]; “inactive” in the experiment with CD40, CD40 (gene 958) [17]; “inactive” in experiment [4]; “inactive” in experiment [5]. Also, the result in experiment [6], in experiment [7], in experiment [8], in experiment [9], in experiment [10] and in experiment [11] was inactive. The outcome is “inactive” in [12]; “inactive” in experiment [13]; “inactive” with CD40, CD40 (gene 958) [14]; “inactive” with CD69, CD69 (gene 969); “inactive” in experiment [15]; “inactive” in experiment [16].
Turning to `CCCCCCCCCCCC[N+](C)(C)C`, the AC50 is 29.7 µM (active) in experiment [1]; 30.7 µM (active) in [2]; 34 µM (active) in experiment [3]; 20.3 µM (active) in experiment [4]; 20 µM (active) in experiment [5]; 25.7 µM (active) in experiment [6]. Further, the AC50 is 16.6 µM (active) in [7]; 25.5 µM (active) in [8]; 26 µM (active) in experiment [10]; 32.4 µM (active) in experiment [11]; 31.7 µM (active) in experiment [12]; 25.7 µM (active) in [13]. Also, the AC50 with CD69, CD69 (gene 969) was 18.1 µM (active); in [15], 18.4 µM (active); in experiment [16] it was 32.2 µM (active). The outcome in [9] was inactive.
